Laboratory results published in PubChem BioAssay (EPA / NIEHS).
Calls of active or inactive are those of the source. The calls were made as follows, unless noted: active = hit-call score of the fitted dose curve at least 0.9, where 1 is the maximum; inactive = score below 0.9.

Legend:
[1] = read-out: Protein phosphatase 2A (PPP2R4), PTPA (gene 5524); assay: LTEA_HepaRG_PPP2R4: Life Technologies and Expression Analysis (LTEA) Assay for Protein phosphatase 2A (PPP2R4) using HepaRG (AID 2283522); conditions: mRNA level, 48 h; actives raise or lower the signal
Procedure, shortened: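 Expression was quantified by Fluidigm qRT-PCR normalised to three housekeeping genes after 48 h treatment. Human HepaRG cells received an 8-point series from 100 µM downward by half-logs, in duplicate with 0.5% DMSO vehicle and 1 mM phenobarbital as induction control.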

[2] = read-out: Phosphatase and tensin (PTEN), PTEN (gene 5728); assay: LTEA_HepaRG_PTEN: Life Technologies and Expression Analysis (LTEA) Assay for Phosphatase and tensin (PTEN) using HepaRG (AID 2283523); conditions: mRNA level, 48 h; actives raise or lower the signal
Procedure, shortened: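 HepaRG, 48 h exposure, 8-pt half-log series from 100 uM top, 0.5% DMSO vehicle, duplicates. Readout: Fluidigm qRT-PCR of PTEN transcript; housekeeping normalization (ACTB, GAPDH, POLR2A). Gain or loss fitted relative to DMSO baseline.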

[3] = read-out: solute carrier (SLC22A1), SLC22A1 (gene 6580); assay: LTEA_HepaRG_SLC22A1: Life Technologies and Expression Analysis (LTEA) Assay for solute carrier (SLC22A1) using HepaRG (AID 2283524); conditions: mRNA level, 48 h; actives raise or lower the signal;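 as to AC50: differentiated human HepaRG liver cells in serum-free induction medium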
Procedure, shortened: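 qRT-PCR readout (TaqMan, Fluidigm arrays) of SLC22A1 transcript, normalized to three housekeeping genes; bidirectional curve fit relative to 0.5% DMSO vehicle. Differentiated human HepaRG cells, 48 h chemical exposure, top concentration 100 uM, half-log steps, eight points.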

[4] = read-out: Pyruvate Dehydrogenase Kinase 4 (PDK4), PDK4 (gene 5166); assay: LTEA_HepaRG_PDK4: Life Technologies and Expression Analysis (LTEA) Assay for Pyruvate Dehydrogenase Kinase 4 (PDK4) using HepaRG (AID 2283525); conditions: mRNA level, 48 h; actives raise or lower the signal
Procedure, shortened: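 HepaRG (human liver line), 48 h chemical exposure, 8-pt half-log CRC top 100 uM, 0.5% DMSO vehicle, duplicates. Readout: TaqMan qRT-PCR of PDK4 mRNA, housekeeping-normalized; gain/loss fit relative to DMSO baseline.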

[5] = read-out: NAD(P)H dehydrogenase [quinone] 1 (NQO1), NQO1 (gene 1728); assay: LTEA_HepaRG_NQO1: Life Technologies and Expression Analysis (LTEA) Assay for NAD(P)H dehydrogenase [quinone] 1 (NQO1) using HepaRG (AID 2283526); conditions: mRNA level, 48 h; actives raise or lower the signal
Procedure, shortened: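 NQO1 transcript induction or loss measured by TaqMan qRT-PCR, referenced to three housekeeping genes and fitted bidirectionally against 0.5% DMSO. HepaRG cultures exposed 48 h, duplicate, eight-point half-log series, top 100 uM.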

[6] = read-out: Nuclear factor erythroid 2-related factor 2 (Homo sapiens) (UniProt Q16236); assay: LTEA_HepaRG_NFE2L2: Life Technologies and Expression Analysis (LTEA) Assay for Nuclear factor erythroid 2-related factor 2 (NFE2L2) Transcription Factor using HepaRG (AID 2283527); conditions: mRNA level, 48 h; actives raise or lower the signal
Procedure, shortened: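 HepaRG, 48 h dosing, 8-pt half-log series from 100 uM in 0.5% DMSO, duplicates. Read-out: NFE2L2 mRNA by qRT-PCR (ACTB/GAPDH/POLR2A normalization). Bidirectional curve fit vs DMSO baseline.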

[7] = read-out: succinate dehydrogenase complex iron sulfur subunit B (SDHB), SDHB (gene 6390); assay: LTEA_HepaRG_SDHB: Life Technologies and Expression Analysis (LTEA) Assay for succinate dehydrogenase complex iron sulfur subunit B (SDHB) using HepaRG (AID 2283528); conditions: mRNA level, 48 h; actives raise or lower the signal
Procedure, shortened: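 SDHB transcript level read by TaqMan qRT-PCR, housekeeping-normalised (ACTB, GAPDH, POLR2A), after 48 h chemical treatment of plated HepaRG cells; eight concentrations top 100 uM, half-log steps, 0.5% DMSO, duplicates; fitted both directions against DMSO.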

[8] = read-out: Signal transducer and activator of transcription 3 (Homo sapiens) (UniProt P40763); assay: LTEA_HepaRG_STAT3: Life Technologies and Expression Analysis (LTEA) Assay for Signal transducer and activator of transcription (STAT3) using HepaRG (AID 2283529); conditions: mRNA level, 48 h; actives raise or lower the signal
Procedure, shortened: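 HepaRG, 48 h exposure, 8-pt half-log series (top 100 uM), 0.5% DMSO vehicle, duplicates. Readout: STAT3 transcript by Fluidigm qRT-PCR, housekeeping-normalized; bidirectional fit vs DMSO baseline.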

[9] = read-out: solute carrier (SLCO1B1), SLCO1B1 (gene 10599); assay: LTEA_HepaRG_SLCO1B1: Life Technologies and Expression Analysis (LTEA) Assay for solute carrier (SLCO1B1) using HepaRG (AID 2283530); conditions: mRNA level, 48 h; actives raise or lower the signal
Procedure, shortened: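 SLCO1B1 transcript levels were quantified by TaqMan qRT-PCR using three housekeeping genes for normalization. This followed 48 h chemical exposure (100 uM top, half-log, 8 points, 0.5% DMSO) of HepaRG liver cells, with gain or loss fitted relative to DMSO.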

[10] = read-out: sulfotransferase 2A1 (SULT2A1), SULT2A1 (gene 6822); assay: LTEA_HepaRG_SULT2A1: Life Technologies and Expression Analysis (LTEA) Assay for sulfotransferase 2A1 (SULT2A1) using HepaRG (AID 2283531); conditions: mRNA level, 48 h; actives raise or lower the signal
Procedure, shortened: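 Expression change of SULT2A1, by qRT-PCR with three housekeeping-gene normalization, was scored bidirectionally versus DMSO. Cells: differentiated HepaRG, dosed in duplicate for 48 h across 8 points, highest 100 µM, half-log dilution, 0.5% DMSO.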

[11] = read-out: Transforming Growth Factor (TGFA), TGFA (gene 7039); assay: LTEA_HepaRG_TGFA: Life Technologies and Expression Analysis (LTEA) Assay for Transforming Growth Factor (TGFA) using HepaRG (AID 2283532); conditions: mRNA level, 48 h; actives raise or lower the signal
Procedure, shortened: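 qRT-PCR read-out of TGFA transcript, normalized to three housekeeping genes, fitted bidirectionally against 0.5% DMSO baseline. Human HepaRG cultures received chemicals for 48 h at eight half-log concentrations, top 100 uM.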

[12] = read-out: Transforming Growth Factor (TGFB1), TGFB1 (gene 7040); assay: LTEA_HepaRG_TGFB1: Life Technologies and Expression Analysis (LTEA) Assay for Transforming Growth Factor (TGFB1) Transporter using HepaRG (AID 2283533); conditions: mRNA level, 48 h; actives raise or lower the signal
Procedure, shortened: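 TGFB1 transcript measured by qRT-PCR with normalisation to three housekeeping genes (ACTB, GAPDH, POLR2A); human HepaRG line treated in duplicate for 48 hr with an 8-point series topping at 100 uM, 0.5% DMSO vehicle, bidirectionally fitted.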

TIMP1, TIMP1 (gene 7076) = assay: LTEA_HepaRG_TIMP1: Life Technologies and Expression Analysis (LTEA) Assay for TIMP1 using HepaRG (AID 2283534); conditions: mRNA level, 48 h; actives raise or lower the signal
Procedure, shortened: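 Bidirectional change in TIMP1 transcript versus 0.5% DMSO, measured by TaqMan qRT-PCR with three housekeeping genes for normalization. HepaRG human liver cells dosed 48 h in duplicate, top concentration 100 uM with half-log dilutions.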

[13] = read-out: Tumor necrosis factor receptor 1 (TNFRSF1A), TNFRSF1A (gene 7132); assay: LTEA_HepaRG_TNFRSF1A: Life Technologies and Expression Analysis (LTEA) Assay for Tumor necrosis factor receptor 1 (TNFRSF1A) using HepaRG (AID 2283535); conditions: mRNA level, 48 h; actives raise or lower the signal
Procedure, shortened: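 mRNA measured by qRT-PCR (TaqMan, Fluidigm arrays) against ACTB/GAPDH/POLR2A housekeepers after 48 h chemical exposure of HepaRG cells. Top concentration 100 uM, half-log 8-point series, duplicates; vehicle 0.5% DMSO, both fit directions.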

[14] = read-out: Thyroid Hormone Responsive (THRSP), THRSP (gene 7069); assay: LTEA_HepaRG_THRSP: Life Technologies and Expression Analysis (LTEA) Assay for Thyroid Hormone Responsive (THRSP) using HepaRG (AID 2283536); conditions: mRNA level, 48 h; actives raise or lower the signal
Procedure, shortened: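 qRT-PCR read-out (Fluidigm TaqMan), housekeeping-normalized (ACTB/GAPDH/POLR2A). HepaRG, 48 h chemical exposure, 8-pt half-log series from 100 uM in 0.5% DMSO, duplicates. Bidirectional curve fit vs 0.5% DMSO baseline.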

[15] = read-out: Cellular tumor antigen p53 (Homo sapiens) (UniProt P04637); assay: LTEA_HepaRG_TP53: Life Technologies and Expression Analysis (LTEA) Assay for Tumor Protein P53 (TP53) using HepaRG (AID 2283537); conditions: mRNA level, 48 h; actives raise or lower the signal
Procedure, shortened: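 TP53 transcript measured by qRT-PCR, normalized to three housekeeping genes, after 48 h treatment of human HepaRG cultures with chemicals from 100 uM downward in half-log steps (0.5% DMSO vehicle, serum-free induction medium). Up- or down-regulation fitted against DMSO.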

[16] = read-out: UDP glucuronosyltransferase (UGT1A1), UGT1A1 (gene 54658); assay: LTEA_HepaRG_UGT1A1: Life Technologies and Expression Analysis (LTEA) Assay for UDP glucuronosyltransferase (UGT1A1) using HepaRG (AID 2283538); conditions: mRNA level, 48 h; actives raise or lower the signal
Procedure, shortened: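 UGT1A1 transcript level, measured by qRT-PCR with three housekeeping genes for normalization, after 48 h treatment of human HepaRG cells (0.5% DMSO, duplicates, up to 100 uM, half-log steps, 8 points). Curves fit both directions against DMSO baseline.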

[17] = read-out: UDP glucuronosyltransferase (UGT1A6), UGT1A6 (gene 54578); assay: LTEA_HepaRG_UGT1A6: Life Technologies and Expression Analysis (LTEA) Assay for UDP glucuronosyltransferase (UGT1A6) using HepaRG (AID 2283539); conditions: mRNA level, 48 h; actives raise or lower the signal
Procedure, shortened: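 Expression was quantified by TaqMan qRT-PCR on Fluidigm arrays with ACTB/GAPDH/POLR2A normalization and bidirectional fitting against 0.5% DMSO. HepaRG cells (~100,000/well) were treated in duplicate for 48 h at eight half-log concentrations up to 100 uM in serum-free induction medium.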

[18] = read-out: X-box binding protein 1 (XBP1), XBP1 (gene 7494); assay: LTEA_HepaRG_XBP1: Life Technologies and Expression Analysis (LTEA) Assay for X-box binding protein 1 (XBP1) using HepaRG (AID 2283540); conditions: mRNA level, 48 h; actives raise or lower the signal
Procedure, shortened: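 XBP1 transcript by qRT-PCR (housekeeping-normalized: ACTB, GAPDH, POLR2A) after 48 h chemical treatment of HepaRG cells, 8-point half-log series topping at 100 uM, vehicle 0.5% DMSO. Gain and loss of signal fitted relative to DMSO.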

[19] = LTEA_HepaRG_LDH_cytotoxicity: Cytotoxicity Assessment in the Life Technologies and Expression Analysis (LTEA) Assay (AID 2283563; active = hit-call score of the fitted dose curve at least 0.9, where 1 is the maximum;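 as to AC50: LDH activity released into spent culture medium as a marker of cell death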)
Procedure, shortened: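 LDH release into culture medium read after 48 h chemical treatment of HepaRG cells. Duplicate wells, eight-point half-log series topping at 100 uM, 0.5% DMSO vehicle and baseline.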

Measured: AC50

Signal transducer and activator of transcription 3 (Homo sapiens), sequence (P40763 whole entry, looked up): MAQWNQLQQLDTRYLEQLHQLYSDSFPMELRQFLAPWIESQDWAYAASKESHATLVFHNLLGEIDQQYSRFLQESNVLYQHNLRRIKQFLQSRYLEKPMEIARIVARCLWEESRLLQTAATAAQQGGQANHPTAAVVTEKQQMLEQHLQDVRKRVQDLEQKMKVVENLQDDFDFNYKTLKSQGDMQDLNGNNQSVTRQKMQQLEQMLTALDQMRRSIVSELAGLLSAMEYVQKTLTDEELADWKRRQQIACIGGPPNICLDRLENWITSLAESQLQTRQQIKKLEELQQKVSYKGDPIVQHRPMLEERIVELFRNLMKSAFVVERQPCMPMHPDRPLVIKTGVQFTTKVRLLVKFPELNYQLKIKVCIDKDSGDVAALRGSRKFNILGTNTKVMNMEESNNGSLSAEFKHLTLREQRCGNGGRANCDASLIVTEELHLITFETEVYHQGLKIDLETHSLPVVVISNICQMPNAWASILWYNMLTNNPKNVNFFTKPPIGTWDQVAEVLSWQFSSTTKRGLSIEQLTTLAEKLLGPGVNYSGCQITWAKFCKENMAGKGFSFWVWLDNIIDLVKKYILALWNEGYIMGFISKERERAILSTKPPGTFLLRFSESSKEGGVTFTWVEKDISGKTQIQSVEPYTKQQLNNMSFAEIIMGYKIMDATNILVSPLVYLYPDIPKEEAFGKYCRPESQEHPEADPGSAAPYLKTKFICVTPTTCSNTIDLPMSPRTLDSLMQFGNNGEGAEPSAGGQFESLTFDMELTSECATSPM
Nuclear factor erythroid 2-related factor 2 (Homo sapiens), sequence (Q16236 whole entry, looked up): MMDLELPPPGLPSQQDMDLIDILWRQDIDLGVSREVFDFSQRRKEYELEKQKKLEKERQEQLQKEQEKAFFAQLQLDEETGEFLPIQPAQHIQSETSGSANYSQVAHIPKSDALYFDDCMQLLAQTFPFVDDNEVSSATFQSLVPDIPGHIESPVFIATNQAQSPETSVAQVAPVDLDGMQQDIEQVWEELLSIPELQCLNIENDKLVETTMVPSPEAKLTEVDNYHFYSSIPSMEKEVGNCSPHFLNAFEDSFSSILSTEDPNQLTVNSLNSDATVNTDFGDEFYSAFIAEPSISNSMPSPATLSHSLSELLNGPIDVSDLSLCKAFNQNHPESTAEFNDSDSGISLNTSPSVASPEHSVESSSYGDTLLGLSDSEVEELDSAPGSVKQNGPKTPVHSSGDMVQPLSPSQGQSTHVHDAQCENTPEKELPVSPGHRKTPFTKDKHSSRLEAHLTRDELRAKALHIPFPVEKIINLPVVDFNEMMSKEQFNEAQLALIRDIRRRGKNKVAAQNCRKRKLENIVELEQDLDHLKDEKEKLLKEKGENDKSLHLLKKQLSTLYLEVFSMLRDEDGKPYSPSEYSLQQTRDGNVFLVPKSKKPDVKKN
Cellular tumor antigen p53 (Homo sapiens), sequence (P04637 whole entry, looked up): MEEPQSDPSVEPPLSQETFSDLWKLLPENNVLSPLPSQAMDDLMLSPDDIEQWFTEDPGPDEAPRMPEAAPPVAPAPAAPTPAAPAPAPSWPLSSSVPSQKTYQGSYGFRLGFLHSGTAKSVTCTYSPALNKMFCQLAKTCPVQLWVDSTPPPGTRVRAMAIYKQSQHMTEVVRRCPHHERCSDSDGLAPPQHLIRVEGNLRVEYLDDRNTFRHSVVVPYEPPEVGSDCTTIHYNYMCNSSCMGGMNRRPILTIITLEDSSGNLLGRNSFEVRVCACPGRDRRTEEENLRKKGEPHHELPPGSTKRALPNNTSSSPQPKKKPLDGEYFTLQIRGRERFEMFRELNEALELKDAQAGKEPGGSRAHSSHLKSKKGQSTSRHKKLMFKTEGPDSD

Nc1ccc(N=Nc2ccccc2)cc1
inactive: [5] | [6] | [8] | [11] | [15]
active: [1] 21.1 µM | [2] 25 µM | [3] 13.6 µM | [4] 13.4 µM | [7] 18.8 µM | [9] 11.4 µM | [10] 22.4 µM | [12] 13.1 µM | TIMP1, TIMP1 (gene 7076) 50 µM | [13] 23.4 µM | [14] 11.4 µM | [16] 13 µM | [17] 19.8 µM | [18] 16.8 µM | [19] 11.9 µM

C[N+](C)(C)CC1CO1 (stereo not given)
inactive: all assays above

CCC[CH2][Sn]([Cl])([CH2]CCC)[CH2]CCC
active: [3] 1.49 µM | [5] 15.8 µM | [7] 50 µM | [8] 15.3 µM | [9] 2.3 µM | [10] 1.63 µM | [11] 50 µM | [13] 50 µM | [14] 2.84 µM | [15] 11.6 µM | [16] 3.12 µM | [17] 12.6 µM | [19] 2.98 µM
inactive: [1] | [2] | [4] | [6] | [12] | TIMP1, TIMP1 (gene 7076) | [18]

CCC12COCN1COC2
inactive: all assays above

CC(C)(C)OOC(=O)c1ccccc1
inactive: all assays above

ClC1=C(Cl)C2(Cl)C3C(Cl)C=CC3C1(Cl)C2(Cl)Cl (stereo not given)
active: [4] 50 µM | [6] 8.87 µM | [15] 14.1 µM | [16] 2.86 µM
inactive: all other assays above

O=C(O)C1C2CCC(O2)C1C(=O)O (stereo not given)
active: [3] 70.7 µM | [9] 69 µM | [10] 76 µM | [12] 35.1 µM | [14] 34.7 µM | [16] 50 µM | [19] 75.1 µM
inactive: all other assays above
